Each structure is given as a SMILES string. Values joined by “and” are separate entries in the source; they are usually repeats but may differ in a detail not shown here. Identical values can stand only once. ± gives the standard deviation of the averaged measurements.
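Also: End-point A600 read in BHI broth at 37 °C with 2% DMSO, inhibition computed as (1 − OD with compound plus ceftriaxone ÷ OD with ceftriaxone only) × 100.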

In the test the test system is Listeria monocytogenes 10403S. Nature of the test: growth inhibition relative to ceftriaxone-alone control; higher = stronger potentiation of ceftriaxone growth inhibition. The settings on record: 10 µM; ceftriaxone 1 ug/ml; 12 h.
For `CN(C)CCOc1ccc(-c2cc(-c3ccc4c(c3)CCC4=NO)c(-c3ccncc3)o2)cc1`, the growth inhibition worked out at 36.5 ± 39%.
The value for `Nc1nc(-c2ccc(F)cc2)c(-c2ccc3ncccc3n2)s1` was -1.57 ± 2.7%; that for `NC(=O)Nc1sc(-c2ccc(F)cc2)cc1C(N)=O` was 40.9 ± 15%.
As to `[O-][S+]1CCN(Cc2ccc(-c3ccc4ncnc(Nc5ccc(OCc6cccc(F)c6)c(Cl)c5)c4c3)o2)CC1`, the growth inhibition is -4.71 ± 1.9%.
The figure for `CC1(C)CC(n2cnc(-c3ccc(F)cc3)c2-c2ccnc(N)n2)CC(C)(C)N1` is -11.4 ± 8.9%.
The figure for `CS(=O)(=O)CCNCc1ccc(-c2ccc3ncnc(Nc4ccc(OCc5ccccc5)c(C(F)(F)F)c4)c3c2)o1` is -5.15 ± 0.36%.
Turning to `COc1cc(Nc2ncc(F)c(Nc3ccc4c(n3)NC(=O)C(C)(C)O4)n2)cc(OC)c1OC`, the growth inhibition was 9.08% and 0.52%.
Turning to `C=CC(=O)Nc1cccc(Oc2nc(Nc3ccc(N4CCN(C)CC4)cc3)ncc2Cl)c1`, the growth inhibition was 13.3 ± 3.3%.
The figure for `C[S+]([O-])c1ccc(-c2nc(-c3ccc(F)cc3)c(-c3ccncc3)[nH]2)cc1` (stereo not drawn) is 28.4 ± 26%.
The figure for `COc1cc2nccc(Oc3ccc(NC(=O)C4(C(=O)Nc5ccc(F)cc5)CC4)cc3)c2cc1OC` [XL-184 (Cabozantinib)] is 30.5 ± 5.4%; for `N#Cc1c(NC(=O)c2ccccc2F)sc2c1CCCC2` it is -3.06 ± 2.3%; for `Cc1cc2c(F)c(Oc3ncnn4cc(OC[C@@H](C)OC(=O)[C@H](C)N)c(C)c34)ccc2[nH]1` it is 100.2 ± 0.95%.
The figure for `CCn1c(N)c(C(=O)NC)c(=O)c2ccc(C#CC(C)(O)COC)nc21` (stereo not drawn) is 2.07 ± 6.6%.
Regarding `COc1cc2ncnc(Nc3ccc(O)c(Br)c3)c2cc1OC`, the growth inhibition was 13.4 ± 5.2%.
The figure for `[O-][S+]1CCN(Cc2ccc(-c3ccc4ncnc(Nc5ccc(OCc6ccccc6)c(F)c5)c4c3)o2)CC1` is 2.23 ± 7.9%.
The value for `CCN(CC)S(=O)(=O)c1ccc(OC)c(Nc2ncc(-c3ccccc3)o2)c1` was -5.97 ± 2.9%; that for `CS(=O)(=O)CCNCc1nc(-c2ccc3ncnc(Nc4ccc(OCc5cccc(C(F)(F)F)c5)cc4)c3c2)cs1` was -8.22 ± 14%.
The figure for `COc1ccc2[nH]c3c4[nH]c5ccc(OC)cc5c4c4c(c3c2c1)C(=O)NC4=O` is -8.86 ± 4.5%; for `CCN(CC)CCCCNc1ncc2cc(-c3cc(OC)cc(OC)c3)c(NC(=O)NC(C)(C)C)nc2n1` it is 23.2 ± 6.8%.
Take `COc1cccc(-n2ncc3c(N/N=C/c4ccc(S(C)(=O)=O)cc4)ncnc32)c1`: the growth inhibition is -2.76 ± 9.3%.
The figure for `N#C/C(=C\c1ccc(O)c(O)c1)C(=O)NCc1ccccc1` is 28.7 ± 25%; for `c1cc(-c2cnn3nc(N4CCOCC4)ccc23)nc(NC2CC2)n1` it is -1.92 ± 0.84%.
The figure for `CCc1cnn2c(NCc3ccc[n+]([O-])c3)cc(N3CCCC[C@H]3CCO)nc12` is -2.28 ± 10%.
The figure for `CCn1c(-c2nonc2N)nc2c(C#CC(C)(C)O)ncc(OC[C@@H]3CCCN3)c21` is 74 ± 6.7%; for `FC(F)(F)c1ccc(Nc2nc3ccc(Oc4ccnc(-c5ncc(C(F)(F)F)[nH]5)c4)cc3[nH]2)cc1` [Raf265 Derivative] it is 49.3 ± 21%; for `c1ccc(-c2nc3n(c2-c2ccc4c(c2)OCO4)CCC3)nc1` it is -10.3 ± 17%.
With `Fc1ccc(-c2ncn(C3CCNCC3)c2-c2ccnc(Oc3ccc4c(c3)OCO4)n2)cc1`, the growth inhibition was -3.86 ± 1.5%.
The value for `Nc1cccc(-c2cc3c(Oc4cccc(O)c4)ncnc3[nH]2)c1` was -3.72 ± 8.2%.
The figure for `FC(F)c1nc2ccccc2n1-c1nc(N2CCOCC2)nc(N2CCOCC2)n1` is 19.6 ± 15%; for `NC1(Cc2ccc(Cl)cc2)CCN(c2ncnc3[nH]ccc23)CC1` it is 35 ± 20%.
The figure for `CCn1c(-c2nonc2N)nc2ccccc21` is -9.18 ± 6.6%; for `CCS(=O)(=O)c1ccc(OC)c(Nc2ncc(-c3cccc(F)c3)o2)c1` it is 2.54 ± 2.8%.
On to `C#Cc1cccc(Nc2ncnc3ccc(OCCCCNCCS(C)(=O)=O)cc23)c1`, for which the growth inhibition was -12 ± 5.6%.
The figure for `N#CC(=C(/N)Sc1ccccc1N)/C(C#N)=C(\N)Sc1ccccc1N` is 51.1 ± 42%; for `COC(=O)Nc1ccc(-c2nc(N3CCOCC3)c3cnn(C4CCN(C(=O)OC)CC4)c3n2)cc1` it is -59.1 ± 10%.
The figure for `CNC(=O)c1ccc(C)c(-n2c(C)cc(OCc3ccc(F)cc3F)c(Br)c2=O)c1` is 35.2 ± 11%; for `CS(=O)(=O)CCNCc1cc(-c2cc3c(Nc4ccc(OCc5cccc(F)c5)c(Cl)c4)ncnc3s2)cs1` it is -10.8 ± 13%.
The value for `c1ccc(-c2n[nH]cc2-c2ccnc(-c3ccc(OCCN4CCOCC4)cc3)c2)nc1` was -1.77 ± 9.5%.

The values are drawn from the supplement of paper PMC5641865, “A screen for kinase inhibitors identifies antimicrobial imidazopyridine aminofurazans as specific inhibitors of the Listeria monocytogenes PASTA kinase PrkA” (The Journal of Biological Chemistry, 2017).
